# Assay results from PubChem BioAssay (NCATS).
# Several values for one entry are separate records, joined by “and”; a condition that tells them apart may be missing. Identical values can stand only once. Results filed as inconclusive are left out. Unmarked numbers belong to inactive results. Activity calls are given as the source filed them. The call rests on the fitted dose curve; in most records, active means well fitted cell-killing curve with a large enough effect; inconclusive means small, poorly fitted or top-dose-only effect; inactive means flat fitted curve, though single readings scatter.
# Assay: Cellular viability qHTS for adrenocortical cancer (ACC) cell line NCI-H295R (AID 1963990); further: nearly all actives have a fitted effect of over 60% in size
# Details: CellTiter-Glo ATP luminescence, 48 h; series mostly up to 46.1 µM; activity change, negative = viability loss: at the top concentration
# Source text: PI: Naris Nilubol, MD Surgical Oncology Program, National Cancer Institute (NCI) National Institute of Health (NIH), Bethesda, Maryland Adrenocortical cancer (ACC) is a rare malignancy with poor survival outcomes and few treatment options. Currently, mitotane is the only FDA-approved therapy for ACC. Although adjuvant radiation therapy is rarely utilized, it has the potential to improve survival in select cases. Through a quantitative high-throughput drug screen (qHTS), we identified auranofin (AF), a thioredoxin reductase (TXNRD) inhibitor, as a promising candidate drug. This study aims to evaluate whether AF can enhance the efficacy of radiation therapy in the treatment of ACC. Two human ACC cell lines, SW-13 and NCI-H295R, were screened using the National Center for Advancing Translational Sciences (NCATS) Pharmaceutical Collection (NPC) and the Mechanism Interrogation PlatE (MIPE) library (~4,991 compounds). CellTiter-Glo (Cat # G7570, Promega, Madison, WI) was utilized to measure cell viability. Described herein are the results of the corresponding viability assay.
# PROTOCOL TABLE (as described by Inglese J, Shamu CE and Guy RK. 2007) SEQUENCE No. (e.g., 1, 2, 3, etc.); […] (e.g., Cells, Incubation, Reagent, etc.); VALUE; DESCRIPTION. 1; Cells; 5 uL; white, solid-bottom, 1536-well tissue-culture treated plates. 2; Time; overnight culture at 37C with 5% CO2. 3; Compounds and control; 23 nL; Kalypsis pin tool (Wako USA) equipped with a 1536-well pin head to transfer to the assay plates. 4; Time; 48 hours; 37C with 5% CO2. 5; Reagent; 4 uL; CellTiter-Glo luminescent substrate mix. 6; Time; 20 min at room temperature. 7; Detection; Luminescence; ViewLux plate reader NOTES (numbers refer to Sequence numbers above) 1. NCI-H295R cells were harvested from a T175 flask and resuspended in ITS-supplemented DMEM serum-free medium at a concentration of 300 000 cells/mL. Then 5 uL of resuspended cells were dispensed into each well of white, solid-bottom, 1536-well tissue-culture-treated plates using a multidrop combi dispenser. The plates were covered with stainless steel gasket lids. 2-3. The plates were cultured overnight at 37C with 5% CO2. Twenty-three nL of compounds (eight selected concentrations from the NPC / MIPE) or positive control (10 mM stock of bortezomib) in DMSO was transferred to each well of the assay plate using a pin tool (Kalypsys, San Diego, CA, USA). The final concentration of the compounds in the 5 uL assay volume ranged from 0.5 nM to 46 uM. 4-6. After 48 hours of incubation at 37C and 5% CO2, 4 uL of CellTilter-Glo luminescent substrate mix (Promega, Madison, WI, USA) was added to each well. Then the plates were incubated for 20 minutes at room temperature. 7. After incubation, luminescence was measured using a ViewLux plate reader (PerkinElmer, Waltham, MA, USA) with a clear filter was used to measure the number of metabolically competent cells. To determine compound activity in the qHTS assay, the titration-response data for each sample was plotted and modeled by a four-parameter logistic fit yielding IC50 and efficacy (maximal response) values. Raw plate reads for each titration point were normalized relative to positive control ([…], 100% inhibition) and DMSO-only wells (basal, 0%). REFERENCES: Inglese J, Shamu CE and Guy RK, Reporting data from high throughput screening of small molecule libraries, Nature Chemical Biology, 2007, 3(8): 438-441. doi.org/10.1038/nchembio0807-438.
SMILES,"activity change, negative = viability loss",Potency
COC(=O)N(CC(=O)O)Cc1cccc(OCc2nc(-c3ccc(Cl)cc3)oc2C)c1,-17.1%,–
Cc1ccc(NC(=O)c2ccc(CN3CCN(C)CC3)cc2)cc1Nc1nccc(-c2cccnc2)n1,–,25.1 µM (active)
CCCCN(CCCC)C(C(N)=O)c1ccc(OC)cc1 (stereo not given),-5.63%,–
C[C@H]1CN(C2COC2)CCN1c1ccc(Nc2cc(-c3ccnc(N4CCn5c(cc6c5CC(C)(C)C6)C4=O)c3CO)cn(C)c2=O)nc1,-1.69%,–
NC(=S)N/N=C/c1ncccc1N,-1.6%,–
N#Cc1ccc(Oc2ccc3c(c2)COB3O)cc1,-8.51%,–
O=C(O)c1c(O)c(-c2ccccc2)nc2ccccc12,-12.2%,–
Cn1cc(/C=C2\C(=O)Nc3cccnc32)c2ccccc21,-21.5%,–
OCCOc1ccc(/C(=C(/CCCl)c2ccccc2)c2ccccc2)cc1,–,25.1 µM (active)
Cn1cc(C(=O)[C@@H]2CCc3nc[nH]c3C2)c2ccccc21,-12.9%,–
NC1=NCC2c3ccccc3Cc3ccccc3N12 (stereo not given),-21.4%,–
O=C(NO)c1cnc(NC2(c3cccc(F)c3)CCCCC2)nc1,–,3.16 µM (active)
COc1ccc(-n2c(SCCCN3C(=O)c4cccc5cccc(c45)C3=O)nnc2-c2ccncc2)cc1,-16.5%,–
Nc1n[n+]([O-])c2ccccc2[n+]1[O-],–,17.8 µM (active)
C=CC[N+]1([C@H]2C[C@H]3[C@@H]4CC[C@H]5C[C@H](O)[C@@H](N6CCOCC6)C[C@]5(C)[C@H]4CC[C@]3(C)[C@H]2OC(C)=O)CCCC1,-24.1%,–
NC(=O)c1c(OCc2c(F)cc(Br)cc2F)nsc1NC(=O)NCCCCN1CCCC1,–,22.4 µM (active)
C/C=C(/C(=C/C)c1ccc(OC(C)=O)cc1)c1ccc(OC(C)=O)cc1,–,23.1 µM (active)
CC(=O)N1CCC(Nc2cc(C(=O)NC[C@H](O)CN3CCc4ccccc4C3)ncn2)CC1,-18%,–
CCOC(=O)N1CCC(Nc2ccc(Cl)cc2N)CC1,–,16.4 µM (active)
NC(=O)c1ccc2nc(-c3ccc(C4(N)CCC4)cc3)c(-c3ccccc3)n2n1,–,6.31 µM (active)

SMILES,"activity change, negative = viability loss",Potency
CS[C@H]1SC[C@@H]2C(=O)N(C)[C@H](C(C)C)C(=O)OC[C@H](NC(=O)c3cnc4ccccc4n3)C(=O)N[C@H](C)C(=O)N(C)[C@H]1C(=O)N(C)[C@H](C(C)C)C(=O)OC[C@H](NC(=O)c1cnc3ccccc3n1)C(=O)N[C@H](C)C(=O)N2C,–,0.1 µM (active)
NC(=O)n1c(O)c(C(=O)c2cccs2)c2cc(Cl)ccc21,–,9.2 µM (active)
O=C(C1CCCCC1)N1CC(=O)N2CCCc3ccccc3C2C1 (stereo not given),–,29.1 µM (active)
OC(CCN1CCCCC1)(c1ccccc1)C1CCCCC1 (stereo not given),–,4.61 µM (active)
O=C(Nc1ccc(S(=O)(=O)N2CCOCC2)cc1)c1cc(Cl)ccc1NS(=O)(=O)c1ccc(Cl)s1,–,20.6 µM (active) and 25.1 µM (active)
CCc1cccc(N(C)C(N)=Nc2cccc3ccccc23)c1,–,20.6 µM (active)
Cn1ncnc1[C@H]1c2n[nH]c(=O)c3cc(F)cc(c23)N[C@@H]1c1ccc(F)cc1,-20.2%,–
C[C@H](N)C(=O)N[C@@H](C)C(=O)NC1[C@H]2CN(c3nc4c(cc3F)c(=O)c(C(=O)O)cn4-c3ccc(F)cc3F)C[C@@H]12 (stereo not given in full),-15.9%,–
C[C@@H](c1ccc2nccn2c1)n1nnc2ncc(-c3cnn(C)c3)nc21,-13.2%,–
O=C(Cc1ccccc1)Nc1nnc(CCSCCc2nnc(NC(=O)Cc3ccccc3)s2)s1,0.107%,–
C=C[C@@H]1CN2CCC1C[C@H]2[C@H](O)c1ccnc2ccc(OC)cc12 (stereo not given in full),1.4%,–
c1ccc(OCc2ccc(CCCN3CCOCC3)cc2)cc1,-14.6%,–
OCCOCCN1CCN(C(c2ccccc2)c2ccc(Cl)cc2)CC1 (stereo not given),-29.3%,–
CN1CCN(C2=Nc3cc(F)ccc3Cc3ccccc32)CC1,-9.15%,–
CC(O)c1cc(C(=O)N[C@@H](C)Cn2ccc(-c3ccc(C#N)c(Cl)c3)n2)n[nH]1 (stereo not given in full),0.758%,–
O=C1CC[C@H](N2Cc3c(OCc4ccc(CN5CCOCC5)cc4)cccc3C2=O)C(=O)N1,-9.45%,–
NNC(=O)CP(=O)(c1ccccc1)c1ccccc1,–,16.4 µM (active)
CC(=C(CCOC(=O)C(C)C)SSC(CCOC(=O)C(C)C)=C(C)N(C=O)Cc1cnc(C)nc1N)N(C=O)Cc1cnc(C)nc1N,-16.7%,–
NS(=O)(=O)Oc1ccc2c3c(c(=O)oc2c1)CCCCC3,-1.46%,–
NCCNc1cccc2ccccc12,–,20.6 µM (active)
